From PubChem BioAssay
Values joined by “and” are separate entries in the source; they are usually repeats but may differ in a detail not shown here. Identical values can stand only once. Where a structure was tested more than once in an assay, its records may differ in their call. Active and inactive are the calls of the source. Unless noted, how the calls were made is not given here.

Legend:
[1] = liver-stage malaria parasite load reduction – cell-based, known kinase inhibitor set, luminescence, hepatoma host viability (AID 624392); conditions: Plasmodium liver stage in hepatoma cells, luciferase luminescence, concentration not given here; liver cell % of control: measured here: host liver cell viability; parasite % of control: stronger effect = lower value;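 further: infected cells incubated roughly two days before readout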
[2] = altered dexamethasone sensitivity, NF-kB reporter, cell-based, luciferase, IL-1B stimulus (AID 624486); conditions: IL-1B + dexamethasone, luminescence; percent of negative control (+Dex): actives lie on both sides, concentration not given here; z-score: measured here: IL-1B alone, no Dex;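 on percent of negative control (+Dex): 100% = mean signal of vehicle control wells on the plate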
[3] = C. elegans survival during P. aeruginosa infection – whole organism (AID 651566);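 further: tested at 14 µM; sign flipped so higher z means a lower ratio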; conditions: C. elegans killed by P. aeruginosa, survival ratio
[4] = pro-inflammatory signaling induction in mouse macrophages – cell-based, murine, luminescence (AID 652131); conditions: murine macrophage pro-inflammatory reporter, stronger effect = higher value
[5] = target: Cellular tumor antigen p53 (Homo sapiens) (UniProt P04637); experiment: GFP-p53 level modulators in HPV16+ cells – imaging, known kinase inhibitor set, EGFP/DsRed ratio (AID 1053116); conditions: GFP-p53 stability, stronger effect = higher value; EGFP object count: measured here: GFP-p53 positive objects count;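 further: cells exposed to compounds for 24 h at 37 °C before reading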
Cellular tumor antigen p53 (Homo sapiens), sequence (P04637 whole entry, looked up): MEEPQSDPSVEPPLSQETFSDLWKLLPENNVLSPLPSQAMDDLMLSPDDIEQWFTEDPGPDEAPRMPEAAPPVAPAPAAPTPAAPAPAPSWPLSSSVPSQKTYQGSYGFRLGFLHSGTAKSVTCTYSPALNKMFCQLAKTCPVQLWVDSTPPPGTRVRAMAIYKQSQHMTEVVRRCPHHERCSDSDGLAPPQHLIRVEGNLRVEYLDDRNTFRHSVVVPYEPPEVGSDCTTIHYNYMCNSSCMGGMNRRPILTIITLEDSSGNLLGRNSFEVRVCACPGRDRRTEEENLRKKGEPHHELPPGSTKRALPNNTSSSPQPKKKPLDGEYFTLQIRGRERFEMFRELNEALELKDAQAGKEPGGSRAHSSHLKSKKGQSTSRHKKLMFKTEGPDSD

[6] = inducers of IRF3 signaling, differentiated THP-1 – cell-based, PMA-stimulated THP-1, luminescence (AID 1053176); conditions: PMA-differentiated THP-1, IRF3 reporter luminescence; stronger effect = higher value
[7] = MELAS cybrid and Rieske KO viability enhancers – cell-based, MELAS cybrids, Rieske KO mouse fibroblasts, CellTiter-Glo, primary screen (AID 1508586;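 active means mean z-score across replicates of 1.96 or higher in either the MELAS or the Rieske mutant cell line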;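 further: z relative to plate mean and SD of compound and empty wells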); conditions: low glucose
[8] = MELAS cybrid survival, CellTiter-Glo 48 h, stronger effect = higher value
[9] = Rieske KO mouse fibroblast survival, CellTiter-Glo 72 h

Structure (SMILES)	liver cell % of control [1]	parasite % of control [1]	percent of negative control (+Dex) [2]	z-score [2]	z-score [3]	z-score [4]	EGFP object count [5]	EGFP/DsRed ratio [5]	fraction signal [6]	z-score [7, 8]	z-score [7, 9]
O=C1NC(=O)C(c2ccc(Cl)cc2)=C1Nc1ccc(Cl)c(C(=O)O)c1	104%	127% (inactive)	92% (inactive)	0.785	0.035 (inactive)	0.277 (inactive)	4	0.0822 (inactive)	-0.003 (inactive)	-0.525 (inactive)	-0.308
CN1CCC(C(=O)Nc2n[nH]c3nc(-c4ccc(O)cc4)c(Br)cc23)CC1	51.2% and 53.8%	292% (inactive) and 294% (inactive)	108% (inactive) and 100% (inactive)	-0.82 and -0.48	0.21 (inactive) and -0.175 (inactive)	-0.483 (inactive) and -0.641 (inactive)	2.5 and 3	0.0956 (inactive) and 0.0438 (inactive)	0.0155 (inactive) and 0.0035 (inactive)	-0.719 (inactive) and 2.2 (active)	-0.17 and -0.0758
Cc1ccc(NC(=O)c2ccnc(N3CCCC3)c2)cc1-c1ccc(C(=O)NCC2CC2)cc1	90.4%	91.3% (inactive)	104% (inactive)	0.86	-0.79 (inactive)	-0.27 (inactive)	6	0.0951 (inactive)	-0.0005 (inactive)	-0.285 (inactive)	-0.118
N#Cc1ccc2c(-c3ccnc(NC4CC4)n3)c(-c3ccc(F)cc3)nn2c1	122%	87.3% (inactive)	106% (inactive)	0.525	-0.52 (inactive)	2.06 (inactive)	0.5	0.00284 (inactive)	0 (inactive)	-0.69 (inactive)	-0.125
Nc1ncnc2occ(-c3ccc(NC(=O)Nc4cccc(C(F)(F)F)c4)cc3)c12	49.9%	10.9% (inactive)	66.5% (active)	-3	-0.335 (inactive)	-1.22 (inactive)	3.5	0.146 (inactive)	-0.016 (inactive)	-0.197 (inactive)	-0.452
Fc1ccc(-c2c(-c3ccncc3)nc3n2CCS3)cc1	113%	89.2% (inactive)	40% (active)	-5.96	-1.12 (inactive)	1.33 (inactive)	1.5	0.0335 (inactive)	-0.0075 (inactive)	-0.499 (inactive)	-0.254
COc1ccc2ncnc(Nc3ccc(OCc4ccccc4)cc3)c2c1	120%	92.8% (inactive)	88% (inactive)	-0.885	0.35 (inactive)	1.39 (inactive)	4	0.134 (inactive)	-0.023 (inactive)	-0.876 (inactive)	-0.262
CNC(=O)c1ncccc1Nc1nc(Nc2cc3c(cc2OC)CCCN3C(=O)CN(C)C)nc2[nH]ccc12	91.6%	670% (inactive)	99.5% (inactive)	0.22	0.02 (inactive)	0.337 (inactive)	3	0.0957 (inactive)	-0.01 (inactive)	6.01 (active)	11.9
O=C(Nc1n[nH]c2cc(-c3cc(F)ccc3F)ccc12)C1CC1	90.7%	72.2% (inactive)	81% (inactive)	-0.38	-0.655 (inactive)	0.317 (inactive)	4	0.173 (inactive)	-0.0055 (inactive)	-0.186 (inactive)	-0.425
O=C(O[C@H]1CN[C@H](C#Cc2cc3ncnc(Nc4ccc5c(cnn5Cc5ccccc5)c4)c3s2)C1)N1CCOCC1	118%	137% (inactive)	58% (inactive)	-2.13	1.08 (inactive)	-0.862 (inactive)	3	0.0849 (inactive)	-0.0115 (inactive)	0.875 (inactive)	-0.356
Fc1cccc(COc2ccc(Nc3ncncc3C#Cc3ccccc3)cc2Cl)c1	87.3%	98% (inactive)	85.5% (inactive)	-0.815	1.36 (inactive)	-0.904 (inactive)	4	0.0412 (inactive)	-0.002 (inactive)	-0.0898 (inactive)	-0.226
CC(C)=Cc1cccc2[nH]c(O)c(N=Nc3ccc(S(N)(=O)=O)cc3)c12	77.9%	247% (inactive)	109% (inactive)	1.89	-0.155 (inactive)	0.183 (inactive)	21.5	0.593 (inactive)	0 (inactive)	0.633 (inactive)	0.0676
COc1cc2ncn(-c3cc(OCc4cccs4)c(C(N)=O)s3)c2cc1OC	107%	69% (inactive)	111% (inactive)	0.28	-0.19 (inactive)	-0.264 (inactive)	3.5	0.163 (inactive)	-0.0075 (inactive)	-0.262 (inactive)	-0.175
Nc1ncnc2occ(-c3ccc(NC(=O)Nc4cc(C(F)(F)F)cc(C(F)(F)F)c4)cc3)c12	58.8%	11.2% (inactive)	77.5% (inactive)	-2.48	-0.205 (inactive)	-1.51 (inactive)	2	0.014 (inactive)	-0.006 (inactive)	-0.873 (inactive)	-0.237
